Data as given in the supplement of paper PMC9262897, “Low-cost anti-mycobacterial drug discovery using engineered E. coli” (Nature Communications, 2022).
Where a name gives a salt, the structure may show the parent alone. ± gives the standard deviation of the averaged measurements.

system: E. coli TESEC Alr+ wild-type control; experiment: growth (OD600 after 10 h); higher = more growth (less inhibition); details: compound 0.1 mM; raw OD600 reference: median of DMSO wells 0.49, cell-free background 0.052
Experimental: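 TESEC Mtb Alr E. coli (ΔaraC ΔtolC ΔentC Δalr ΔdadX, arabinose-inducible Mtb Alr) or the Alr+ wild-type control strain, grown in defined M9-fructose medium without D-alanine in 96-well plates with Prestwick library compounds at 0.1 mM and 1% DMSO. Low Alr induction is 0.1 µM arabinose and high induction is 10 mM arabinose.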

| Compound | growth |
| --- | --- |
| COP(=O)(OC)C(O)C(Cl)(Cl)Cl (stereo not given) [Trichlorfon] | 0.505 ± 0.046 |
| C[C@]12N[C@H](Cc3ccccc31)c1ccccc12 [Dizocilpine maleate] | 0.54 ± 0.094 |
| CN(C)C(=O)Oc1ccc[n+](C)c1 [Pyridostigmine iodide] | 0.436 ± 0.011 |
| COc1cc([C@@H]2c3cc4c(cc3[C@H](O)[C@H]3COC(=O)[C@H]23)OCO4)cc(OC)c1OC [Podophyllotoxin] | 0.545 ± 0.085 |
| COc1ccc(Cc2nccc3cc(OC)c(OC)cc23)cc1OC [Papaverine hydrochloride] | 0.579 ± 0.04 |
| CCC1(c2ccc(N)cc2)CCC(=O)NC1=O (stereo not given) [Glutethimide, para-amino] | 0.445 ± 0.022 |
| CC(C)(N)Cc1ccccc1 [Phentermine hydrochloride] | 0.603 ± 0.13 |
| CC(N)C(O)c1ccccc1 (stereo not given) [Phenylpropanolamine hydrochloride] | 0.527 ± 0.077 |
| CN1[C@@H]2C[C@@H](OC(=O)[C@H](CO)c3ccccc3)C[C@H]1[C@@H]1O[C@@H]12 [Scopolamine hydrochloride] | 0.469 ± 0.026 |
| CC(C)c1c(CN(C)C(C)Cc2ccccc2)n(C)n(-c2ccccc2)c1=O (stereo not given) [Famprofazone] | 0.443 ± 0.019 |
| Oc1ccc2c3c1O[C@H]1[C@@H](O)CC[C@@]4(O)[C@@H](C2)N(CC2CCC2)CC[C@]314 [Nalbuphine hydrochloride] | 0.515 ± 0.011 |
| CC(=O)NC1CCSC1=O (racemic) [N-Acetyl-DL-homocysteine Thiolactone] | 0.406 ± 0.015 |
| CC(C)C[C@H](CN)CC(=O)O [Pregabalin] | 0.614 ± 0.019 |
| CNCC(O)c1ccc(O)cc1 (racemic) [(+,-)-Synephrine] | 0.58 ± 0.057 |
| CC(NC(C)(C)C)C(=O)c1cccc(Cl)c1 (stereo not given) [Bupropion hydrochloride] | 0.46 ± 0.026 |
| CNC(=O)Oc1ccc2c(c1)[C@]1(C)CCN(C)[C@@H]1N2C [Eserine hemisulfate salt] | 0.423 ± 0.028 |
| C[C@@H]1O[C@@H](O[C@@H]2C=C3CC[C@@H]4[C@H](CC[C@]5(C)[C@@H](c6ccc(=O)oc6)CC[C@]45O)[C@@]3(C)CC2)[C@H](O)[C@H](O)[C@H]1O [Proscillaridin A] | 0.626 ± 0.018 |
| C[C@]12CC[C@@H](O)C[C@@H]1CC[C@@H]1[C@@H]2CC[C@]2(C)C(=O)CC[C@@H]12 [Androsterone] | 0.291 ± 0.016 |
| O=C1CC[C@@]2(O)[C@H]3Cc4ccc(O)c5c4[C@@]2(CCN3CC2CC2)[C@H]1O5 [Naltrexone hydrochloride dihydrate] | 0.496 ± 0.022 |
| CC(C)N(CCC(C(N)=O)(c1ccccc1)c1ccccn1)C(C)C (stereo not given) [Disopyramide] | 0.543 ± 0.056 |

| Compound | growth |
| --- | --- |
| CCn1cc(C(=O)O)c(=O)c2cc3c(cc21)OCO3 [Oxolinic acid] | 0.0605 ± 0.0014 |
| C[C@@]12N[C@@H](Cc3ccccc31)c1ccccc12 [(-)-MK 801 hydrogen maleate] | 0.564 ± 0.017 |
| C=CCC1(CC(C)C)C(=O)NC(=O)NC1=O [Butalbital] | 0.516 ± 0.029 |
| CCN(CC)C(C)C(=O)c1ccccc1 (stereo not given) [Amfepramone hydrochloride] | 0.556 ± 0.038 |
| CN1[C@@H]2CC[C@H]1C[C@@H](OC(=O)C(CO)c1ccccc1)C2 (stereo not given in full) [Atropine sulfate monohydrate] | 0.418 ± 0.017 |
| COc1ccc(OC)c(C(O)C(C)N)c1 (stereo not given) [Methoxamine hydrochloride] | 0.458 ± 0.037 |
| NCC(CC(=O)O)c1ccc(Cl)cc1 (racemic) [Baclofen (R,S)] | 0.456 ± 0.038 |
| C[C@@H]1CN([C@H]2CC[C@](C#N)(c3ccc(F)cc3)CC2)CC[C@]1(C(=O)O)c1ccccc1 [Levocabastine hydrochloride] | 0.49 ± 0.026 |
| NCCCNCCSP(=O)(O)O [Amifostine] | 0.627 ± 0.013 |
| CN(C)[C@@H]1C(=O)C(C(N)=O)=C(O)[C@@]2(O)C(=O)C3=C(O)c4c(O)cccc4[C@@](C)(O)[C@H]3C[C@@H]12 [Tetracycline hydrochloride] | 0.0518 ± 0.0007 |
| C[N+]1(C)[C@@H]2CC[C@H]1C[C@@H](OC(=O)C(CO)c1ccccc1)C2 (stereo not given in full) [Methylatropine nitrate] | 0.707 ± 0.049 |
| COc1ccc(CN2CCNCC2)c(OC)c1OC [Trimetazidine dihydrochloride] | 0.584 ± 0.012 |
| S=C(NC1CCCCC1)N1CCC(c2cnc[nH]2)CC1 [Thioperamide maleate] | 0.561 ± 0.066 |
| CCCN1C[C@H](CSC)C[C@@H]2c3cccc4[nH]cc(c34)C[C@H]21 [Pergolide mesylate] | 0.529 ± 0.017 |
| C[N+](C)(C)CCCCCCCCCC[N+](C)(C)C [Decamethonium bromide] | 0.417 ± 0.017 |
| Oc1cc(Cl)ccc1Oc1ccc(Cl)cc1Cl [Triclosan] | 0.0516 ± 0.0015 |
| C[C@]12CCC(=O)C(O)=C1CC[C@@H]1[C@@H]2CC[C@]2(C)C(=O)CC[C@@H]12 [Formestane] | 0.392 ± 0.026 |
| C[C@]12CC[C@H](O)C[C@H]1CC[C@@H]1[C@@H]2C[C@@H](O)[C@]2(C)[C@@H](C3=CC(=O)OC3)CC[C@]12O [Digoxigenin] | 0.491 ± 0.031 |
| O=C(NCNC(=O)NC1C(=O)NC(=O)N1CO)NC1C(=O)NC(=O)N1CO (stereo not given) [Imidurea] | 0.545 ± 0.022 |
| c1ccc2nc(N3CCNCC3)ccc2c1 [Quipazine dimaleate salt] | 0.47 ± 0.0099 |
